The source of these data is PubChem BioAssay.

Each structure is given as a SMILES string. Activity calls are given as the source filed them.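 The calls were made as follows: active = inhibition above 20% together with a positive visual image hit; inconclusive = visual image hit but inhibition not above 20%; inactive = no visual image hit.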

This experiment is described as follows: inhibitors of TNFa-induced NFkB p65 translocation, primary screen, imaging, HUVEC, MLSMR starter and 10KST1 sets (AID 438).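 Also: compound added about 3h40 before a 20 min TNFalpha stimulation.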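 As to inhibition: signal is the nuclear over cytoplasmic p65 intensity ratio per well.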 The settings on record: HUVEC TNFa-induced p65 nuclear translocation; cell count: measured here: nuclei count (cytotoxicity indicator), at 2.08 µM; inhibition: at 2 µM, stronger effect = higher value, 0% TNFa-plus-vehicle, 100% no-TNFa wells.
For orientation: inhibition means the relative decrease from the control value, in per cent. With `COCCCNc1nc(-c2ccncc2)nc2ccccc12`, the cell count is 419 and the inhibition is 1.9% (inactive).
For `CCOC(=O)c1cc2c(=O)n3ccccc3nc2n(Cc2ccccc2Cl)c1=N`, in that order: 339 and 0.5% (inactive).
With `COc1ccc(N/C=C(\C#N)c2nc3ccccc3n2C)c(OC)c1`, the cell count was determined as 367 and the inhibition was -0.5% (inactive).
For `Cc1c(C)c2cc(Cl)c(O)c(CN3CCN(C)CC3)c2oc1=O`, in that order: 394 and -6.5% (inactive).
For `Cc1cc(N2C(=O)C(=O)/C(=C(/O)c3ccccc3)C2c2cccc(Br)c2)no1` (stereo not given), in that order: 298 and -10.2% (inactive).
For `CC1=CC(c2ccccc2)n2nc(N3C(=O)C4CC=CCC4C3=O)nc2N1` (stereo not given), in that order: 367 and -3.2% (inactive).
Turning to `O=c1[nH]c(-c2ccccn2)nc2ccccc12`, the inhibition is -9% (inactive) and the cell count turned out to be 336.
Turning to `COc1ccccc1N(Cc1cc2cccc(C)c2[nH]c1=O)C(=O)C(C)C`, the cell count was found to be 355 and the inhibition was -9.7% (inactive).
Consider `COc1ccc(NCc2cc3ccccc3[nH]c2=O)cc1`, for which the cell count stood at 254 and the inhibition was -8.8% (inactive).
For the molecule `CN1CCN(Cc2c(O)ccc3c(-c4ccccc4)cc(=O)oc23)CC1`, the cell count turned out to be 362 and the inhibition was 6% (inactive).
On the same counts, the results for `COc1ccc(/C(O)=C2/C(=O)C(=O)N(CCN3CCOCC3)C2c2ccccn2)cc1OC` (stereo not given) are 409 and -7.4% (inactive).
Take `CC12CCC(C(=O)N(CCC#N)CCC#N)(CC1=O)C2(C)C` (stereo not given): the inhibition is 21.3% (inactive) and the cell count amounted to 311.
For the molecule `Cc1cccc(C)c1N1C(=O)C2ON(c3ccccc3)C(c3ccncc3)C2C1=O` (stereo not given), the inhibition was -1.4% (inactive) and the cell count is 382.
Regarding `CCCc1cc(=O)oc2c(CN3CCN(C)CC3)c(O)c(Cl)cc12`, the inhibition was 1.4% (inactive) and the cell count amounted to 332.
As to `COCCN(CCOC)C(=O)C12CCC(C)(C(=O)C1)C2(C)C` (stereo not given), the inhibition was -4.2% (inactive) and the cell count was determined as 237.
For `c1ccc(-c2nc(NCC3CCCO3)c3ccccc3n2)nc1` (stereo not given), in that order: 0% (inactive) and 365.
`COC(=O)C1=C(C)N=C2SC(C)C(=O)N2C1c1cccs1` (stereo not given): the inhibition is 3.7% (inactive) and the cell count turned out to be 366.
For `COC(=O)C1=C(C)N=C2SC(C)C(=O)N2C1/C=C/c1ccccc1OC` (stereo not given), in that order: 3.2% (inactive) and 366.
For `CCOc1ccc(/C(O)=C2/C(=O)C(=O)N(c3nc(C)c(C)s3)C2c2ccco2)cc1` (stereo not given), the inhibition was 13.9% (inactive) and the cell count is 326.
As to `CCN(CC)CCCN1C(=O)C(=O)/C(=C(/O)c2ccc(Cl)cc2)C1c1ccccn1` (stereo not given), the cell count was found to be 355 and the inhibition was 3.2% (inactive).
As to `CCc1cc(=O)oc2c(CN3CCCC3)c(O)c(Cl)cc12`, the cell count was 285 and the inhibition was -8.8% (inactive).
Consider `COc1cccc(-c2nc(NC(C)C)c3ccccc3n2)c1O`, for which the cell count turned out to be 342 and the inhibition was -2.3% (inactive).
For `CCOc1ccc(C2C(C(=O)c3ccc(C)o3)=C(O)C(=O)N2CCN2CCOCC2)cc1OC` (stereo not given), the cell count is 248 and the inhibition is -6% (inactive).
Regarding `Oc1ccccc1-c1nc(NCc2ccco2)c2ccccc2n1`, the cell count turned out to be 332 and the inhibition is 1.4% (inactive).
On the same counts, the results for `COc1ccccc1-c1cc(-c2cc(Cl)ccc2O)n[nH]1` are 259 and -13% (inactive).
On the same counts, the results for `N#Cc1nc(-c2ccccc2Cl)oc1N1CCCCC1` are 419 and 6.4% (inactive).
For `CC(C)Cn1nc(NC(=O)C(C)(C)C)c2cc3ccccc3nc21`, in that order: 366 and 1.4% (inactive).
On to `CCO/C(C)=N/n1c2nc3ccccc3nc2c2c(=O)n(CC(C)C)c(C)nc21`, for which the inhibition is 1.4% (inactive) and the cell count amounted to 369.
On to `O=C(NCCCn1ccnc1)C(Cc1ccccc1)N1C(=O)c2ccccc2C1=O` (stereo not given), for which the cell count was determined as 340 and the inhibition was -6.9% (inactive).
On the same counts, the results for `O=C(O)CCCCCN1C(=O)CCC1=O` are 376 and -5.6% (inactive).
On the same counts, the results for `CCCSc1nc(C)c(CC(=O)O)c(=O)[nH]1` are 381 and -7.9% (inactive).
Take `COc1cccc(-c2nc(NCCN3CCOCC3)c3ccccc3n2)c1O`: the cell count was determined as 355 and the inhibition is -7.9% (inactive).
As for `CC1CCCCN1C(=O)C12CCC(C)(/C(=N/O)C1)C2(C)C` (stereo not given), the inhibition was -6.9% (inactive) and the cell count was found to be 333.
Take `Oc1ccccc1-c1nc(NCCN2CCOCC2)c2ccccc2n1`: the inhibition was -6.5% (inactive) and the cell count came out at 268.
On the same counts, the results for `CCC1CCCCN1c1nc(-c2cccc(OC)c2O)nc2ccccc12` (stereo not given) are 0.9% (inactive) and 322.
For `COc1ccc(C2C=C(c3ccc(Cl)cc3)Nc3nc(NC(C)=O)nn32)cc1` (stereo not given), in that order: 1.9% (inactive) and 325.
For the molecule `Oc1ccc(Br)cc1-c1cc(-c2ccccc2F)[nH]n1`, the cell count turned out to be 293 and the inhibition is 13% (inactive).
On the same counts, the results for `C=CCNc1nc(-c2cccc(OC)c2O)nc2ccccc12` are 347 and 5.6% (inactive).
As for `COc1cccc(/C(O)=C2/C(=O)C(=O)N(CCN(C)C)C2c2ccc(Br)cc2)c1` (stereo not given), the inhibition is 18.1% (inactive) and the cell count is 321.
As to `CC1(C)CC(=O)C2=C(C1)Oc1nc3ccccc3cc1C2C(C#N)C#N` (stereo not given), the inhibition was -3.7% (inactive) and the cell count turned out to be 373.
